Test results reported in PubChem BioAssay (NCI).
“And” between values parts separate entries of the source, which are not always exact repeats. Equal entries are not always repeated. Compounds without any hit were thinned out: in the full panel of roughly 83,000, 20% have a hit.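 Treatment: one concentration, 48 hours, 96-well format. Scoring: percent growth, with anything below 10 considered active.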 The source made the active and inactive calls.

Experiments:
Assay in all cases: NCI-60 one-dose screen, 48 h (100 = growth as untreated, 0 = no growth, -100 = all killed)
Settings in all cases: 10 µM unless noted
RPMI-8226 leukemia = tested on: RPMI-8226 leukemia
OVCAR-8 ovarian = tested on: OVCAR-8 ovarian
OVCAR-5 ovarian = tested on: OVCAR-5 ovarian
SK-OV-3 ovarian = tested on: SK-OV-3 ovarian
OVCAR-3 ovarian = tested on: OVCAR-3 ovarian
HS 578T breast = tested on: HS 578T breast
NCI/ADR-RES ovarian = tested on: NCI/ADR-RES ovarian
SR leukemia = tested on: SR leukemia
IGROV1 ovarian = tested on: IGROV1 ovarian
OVCAR-4 ovarian = tested on: OVCAR-4 ovarian

Compound	growth (RPMI-8226 leukemia)	growth (OVCAR-8 ovarian)	growth (OVCAR-5 ovarian)	growth (SK-OV-3 ovarian)	growth (OVCAR-3 ovarian)	growth (HS 578T breast)	growth (NCI/ADR-RES ovarian)	growth (SR leukemia)	growth (IGROV1 ovarian)	growth (OVCAR-4 ovarian)
COc1cc(C(O)C2C(=O)OCC2C2(c3ccc4c(c3)OCO4)SCCCS2)cc(OC)c1OC (stereo unspecified)	98.9% (inactive)	102% (inactive)	97.2% (inactive)	105% (inactive)	105% (inactive)	101% (inactive)	89.4% (inactive)			
O=C1OC(c2ccccc2)=N/C1=C\c1ccccc1	102% (inactive)	100% (inactive)	105% (inactive)	97.2% (inactive)	111% (inactive)	97.4% (inactive)	99.7% (inactive)	108% (inactive)		
ClCCOCCOc1ccc(C2CCCCC2)cc1	110% (inactive)	97.1% (inactive)	95.4% (inactive)	102% (inactive)	103% (inactive)	101% (inactive)	115% (inactive)	98.5% (inactive)	117% (inactive)	
CCCCCCCCCCNC(=O)CI	-37.1% (active)	0.969% (active)	95.8% (inactive)	5.75% (active)	-70.3% (active)	91.3% (inactive)	2.88% (active)	-40.9% (active)		
c1ccc(CNCCNCc2ccccc2)cc1	101% (inactive)	124% (inactive)	102% (inactive)	107% (inactive)	121% (inactive)	114% (inactive)	112% (inactive)	95.3% (inactive)		
CC(=O)Nc1ccc(S(N)(=O)=O)cc1	95.6% (inactive) and 111% (inactive)	99.5% (inactive) and 97.6% (inactive)	106% (inactive) and 102% (inactive)	95.4% (inactive) and 99.8% (inactive)	110% (inactive) and 116% (inactive)	96.3% (inactive) and 113% (inactive)	102% (inactive) and 104% (inactive)	117% (inactive) and 105% (inactive)	99.5% (inactive) and 97.1% (inactive)	
CC1(C)COC(=S)N1		103% (inactive)	93.4% (inactive)	109% (inactive)	110% (inactive)	106% (inactive)	106% (inactive)	93.8% (inactive)	95.8% (inactive)	
CC1CCC2(C(=O)O)CCC3(C)C(=CCC4C5(C)CCC(O)C(C)(C)C5CCC43C)C2C1C (stereo unspecified)	48.5% (inactive) and 83.4% (inactive)	93.3% (inactive)	-8.77% (active) and 87.9% (inactive)	91.6% (inactive) and 104% (inactive)	56% (inactive) and 101% (inactive)	-49% (active) and 63.1% (inactive)	16.5% (inactive) and 97.3% (inactive)	39.3% (inactive) and 46.8% (inactive)		
O=C(Cc1ccccc1)c1ccc(O)c(Cl)c1	-6.77% (active)	43.4% (inactive)	65.6% (inactive)	101% (inactive)	12.4% (inactive)	37.4% (inactive)	28.5% (inactive)	10.2% (inactive)		
COc1ccc(C(=O)CC(c2ccccc2)C(C#N)c2ccccc2)cc1 (stereo unspecified)	72.6% (inactive)	86% (inactive)	110% (inactive)	102% (inactive)	82.4% (inactive)	86.4% (inactive)	84.2% (inactive)	73.8% (inactive)	102% (inactive)	
O=C(O)/C=C\C(=O)Nc1cccc2ccccc12	81.8% (inactive) and 95.4% (inactive)	102% (inactive) and 105% (inactive)	100% (inactive) and 104% (inactive)	92% (inactive) and 103% (inactive)	90.1% (inactive) and 113% (inactive)	105% (inactive) and 104% (inactive)	110% (inactive) and 104% (inactive)	103% (inactive) and 70.2% (inactive)		
CC(C)NC(=O)N/C=C(\C#N)C(N)=O	116% (inactive)	109% (inactive)	92.5% (inactive)	104% (inactive)	105% (inactive)	108% (inactive)	100% (inactive)	100% (inactive)		
CCOC(=O)c1c(C)cc(=O)oc1C	97.9% (inactive)	111% (inactive)	101% (inactive)	103% (inactive)	121% (inactive)	118% (inactive)	104% (inactive)	92% (inactive)		
Nc1cc(N)c(N)cc1N	89.7% (inactive)	63.3% (inactive)	-9.01% (active)	98.4% (inactive)	-55.1% (active)	67.7% (inactive)	59.6% (inactive)	-7.21% (active)		
N#CC(C#N)N=Nc1cc(Cl)ccc1Cl	95.2% (inactive)	90% (inactive)	97.4% (inactive)	99.2% (inactive)	106% (inactive)	116% (inactive)	112% (inactive)	106% (inactive)		
O=C(O)CCCl	101% (inactive)	104% (inactive)	99.1% (inactive)	118% (inactive)	115% (inactive)	96.4% (inactive)	108% (inactive)	83.7% (inactive)	107% (inactive)	
CC(=O)OC(C)C(=O)NCC(C)O (stereo unspecified)		102% (inactive)	104% (inactive)	95.3% (inactive)	107% (inactive)	86% (inactive)	106% (inactive)	88% (inactive)	114% (inactive)	
CCCCCCCCCCCCCCCc1ccc(N)c(OC2OC(CO)C(O)C(O)C2O)c1 (stereo unspecified)	28.7% (inactive)	87.1% (inactive)	65.8% (inactive)	149% (inactive)	93.6% (inactive)	103% (inactive)	73% (inactive)	40.2% (inactive)		
OC1COC(OCc2ccccc2)C(O)C1O (stereo unspecified)	103% (inactive)		99.1% (inactive)	98.9% (inactive)	106% (inactive)		103% (inactive)			
Cc1cc(-c2cc(C)c(O)c(C)c2)cc(C)c1O	79.4% (inactive)	95% (inactive)	95.6% (inactive)		97.2% (inactive)	85.1% (inactive)	76% (inactive)		100% (inactive)	
COc1ccc(N/C=C/C2=[N+](C)c3ccccc3C2(C)C)c(OC)c1	81.6% (inactive)	93.6% (inactive)	106% (inactive)	90.7% (inactive)	93.6% (inactive)	99.9% (inactive)	92.8% (inactive)	101% (inactive)		
Cn1cnc([N+](=O)[O-])c1Sc1ncn[nH]1		73.8% (inactive)	116% (inactive)	115% (inactive)	119% (inactive)	119% (inactive)	119% (inactive)	126% (inactive)		95.5% (inactive)
Nc1ncnc2c1ncn2C1OC(COP(=O)(O)O)C(O)C1O (stereo unspecified)	106% (inactive)	111% (inactive)	108% (inactive)	114% (inactive)	124% (inactive)		109% (inactive)	111% (inactive)		
CCCCCCCCCCCCCCCCC(C(=O)O)C(O)(CC(=O)O)C(=O)O (stereo unspecified)	104% (inactive) and -25.5% (active)	111% (inactive)	109% (inactive) and -56.6% (active)	98.3% (inactive) and 36.1% (inactive)	111% (inactive) and -3.72% (active)		111% (inactive) and 89.7% (inactive)	90.8% (inactive) and 1.12% (active)		
Cc1cc(-c2ccc(N=Nc3ccc4c(S(=O)(=O)O)cc(S(=O)(=O)O)c(N)c4c3O)c(C)c2)ccc1N=Nc1ccc2c(S(=O)(=O)O)cc(S(=O)(=O)O)c(N)c2c1O		101% (inactive)	90.2% (inactive)	102% (inactive)	95.5% (inactive)	119% (inactive)	103% (inactive)			
c1ccc(-c2nc3ccccc3s2)cc1		88.3% (inactive)	84.1% (inactive)		105% (inactive)	93% (inactive)	96.1% (inactive)	103% (inactive)	75.4% (inactive)	101% (inactive)
CC1CCC2(OC1)OC1CC3C4CC=C5CC(O)CCC5(C)C4CCC3(C)C1C2C (stereo unspecified)	71.4% (inactive)	102% (inactive)	114% (inactive)	114% (inactive)	105% (inactive)	86.8% (inactive)	114% (inactive)	29.7% (inactive)		
CCCCNc1ccc(Nc2ccccc2)cc1	-25% (active)	74.2% (inactive)	103% (inactive)		66% (inactive)	105% (inactive)	86.4% (inactive)	62.3% (inactive)		
O=C1c2c(O)ccc(O)c2C(=O)c2c(NCCNCCO)ccc(NCCNCCO)c21	-21.8% (active) and -30.9% (active)	-41.6% (active)	-15.1% (active) and -78.6% (active)	-23.4% (active) and -35.4% (active)	-50.5% (active) and -31.7% (active)	-22.8% (active)	39.1% (inactive) and -9.1% (active)	-12.7% (active)		
